# Source: PubChem BioAssay (National Center for Advancing Translational Sciences (NCATS))
# HT1080NT lethal: kills 2HG-producing HT-1080-NT fibrosarcoma cells. HT-1080-NT fibrosarcoma viability, CellTiter-Glo ATP luminescence, 48 h. Potency, µM (titrated, usually from 46.1 µM), inactives show at the top dose activity, negative = less viability, actives largely listed as cytotoxic. 1.6% of 360,000 active. AID 686970;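 also: NT is the 2HG producing partner of a matched IDH1 knockdown line; potency is read from the fitted curve at half-maximal effect; 0% = DMSO-treated cells and -100% = media-only wells without cells; nearly all actives have a fitted effect of over 55% in size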
#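 HT-1080-NT fibrosarcoma cells (2HG-overproducing), 750 cells/well in RPMI with 5% FBS, dosed after 2 h and incubated 48 h at 37C. CellTiter-Glo luminescence normalized to DMSO and no-cell wells; concentration-response curves fitted and classed.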
# HT1080 IDH1KD tx: kills HT-1080 cells with IDH1 knockdown | HT-1080 IDH1 knockdown viability, ATP luminescence, 48 h | Potency, µM (titrated, usually from 46.1 µM), inactives show top-dose activity, negative = toxicity, most hits filed as cytotoxic | 2% of 360,000 active | AID 686971;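 also: potency is read from the fitted curve at half-maximal effect; 0% = DMSO wells and -100% = cell-free medium wells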
#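 Cytotoxicity counter-line: IDH1KD HT-1080, 48 h, CellTiter-Glo. Curves classed by r2, magnitude and activity.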
# TDP1 cell CPT: DT40-hTDP1 cell growth loss with CPT. AID 686979. chicken DT40 Tdp1-/-;hTDP1 cells + 20 nM CPT, ATP luminescence, 48 h. 12% of 420,000 active. Potency, µM (series often up to 46.2 µM), for inactives: at the highest dose activity change, negative = growth inhibition, actives largely listed as inhibitors; also: potency is read from the fitted curve at half-maximal effect; nearly all actives have a fitted effect of over 55% in size
#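 Chicken DT40 Tdp1-/- cells complemented with human TDP1, 400 cells/well, exposed to compounds plus 20 nM camptothecin for at least 48 h at 37 C; viability read as ATP content by CellTiter-Glo luminescence.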
# IL-1B inflam inh: blocks inflammasome-driven IL-1 beta release. 4.7% of 360,000 active. AID 743279. THP-1 LPS/ATP IL-1B secretion, AlphaLISA, 16 h; stronger effect = lower value. activity change, % at 57.5 µM; in the data active = activity change below about -50%; inconclusive = mostly about -30% to -49%
#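 THP-1 cells pretreated 1 hr with compounds (up to 57.5 uM final), then stimulated with LPS (250 ng/mL final) plus ATP (1.25 mM final); secreted IL-1B measured by AlphaLISA after 16 hr, decreased signal indicating inhibition.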
# 12-LOX inh: blocks human arachidonate 12S-lipoxygenase; P18054; purified 12hLO, xylenol orange hydroperoxide absorbance; Potency, µM (doses to about 108 µM), for the others: top-dose activity change, negative = inhibition, hits mostly inhibitors; 1.1% of 580,000 active; AID 1671190; also: potency is read from the fitted curve at half-maximal effect
# Target sequence (P18054 whole entry, looked up): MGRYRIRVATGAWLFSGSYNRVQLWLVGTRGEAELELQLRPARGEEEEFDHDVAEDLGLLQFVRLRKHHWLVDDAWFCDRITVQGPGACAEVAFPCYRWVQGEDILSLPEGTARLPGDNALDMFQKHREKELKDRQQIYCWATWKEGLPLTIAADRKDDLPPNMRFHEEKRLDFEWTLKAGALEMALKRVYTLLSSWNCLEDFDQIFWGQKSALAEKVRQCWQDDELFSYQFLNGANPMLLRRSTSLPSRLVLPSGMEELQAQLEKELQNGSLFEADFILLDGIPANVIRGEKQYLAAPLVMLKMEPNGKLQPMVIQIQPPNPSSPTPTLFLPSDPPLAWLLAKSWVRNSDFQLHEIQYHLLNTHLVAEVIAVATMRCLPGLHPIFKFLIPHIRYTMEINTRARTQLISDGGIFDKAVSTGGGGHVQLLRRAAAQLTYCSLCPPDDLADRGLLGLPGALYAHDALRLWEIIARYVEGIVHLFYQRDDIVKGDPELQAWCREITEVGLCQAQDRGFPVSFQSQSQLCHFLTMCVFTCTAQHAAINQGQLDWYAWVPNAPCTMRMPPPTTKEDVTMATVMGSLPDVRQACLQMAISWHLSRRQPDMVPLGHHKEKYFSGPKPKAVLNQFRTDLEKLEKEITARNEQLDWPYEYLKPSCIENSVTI
#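 Purified human 12hLO at 150 nM in 25 mM Hepes, 0.01% Triton X-100, pH 7.0, preincubated 15 min at room temperature with compound. Reaction started with 40 uM arachidonic acid, 30 min at room temperature. Hydroperoxide measured by Fe-xylenol orange, 573/405 nm absorbance ratio.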
# TDP1 cell noCPT: qHTS for Inhibitors of human tyrosyl-DNA phosphodiesterase 1 (TDP1): qHTS in cells in absence of CPT; DT40 Tdp1-/- hTDP1 cells, no CPT, ATP luminescence, 48 h; Potency, µM (titrated, usually from 46.2 µM), inactives show at the top dose activity change, negative = growth inhibition, usual class: inhibitors; 15% of 420,000 active; AID 686978, 2013; also: potency is read from the fitted curve at half-maximal effect; nearly all actives have a fitted effect of over 55% in size
#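 No-CPT arm: Tdp1-/-;hTDP1 DT40 cells (400/well) plus compounds, incubated ≥48 hr at 37 °C. Readout CellTiter-Glo luminescence.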
# The depositor's hits bear a star; ? = inconclusive; / = no result shown; [ ] = another dose, or the depositor's remark. Shown is part of a subset that was picked to be rich in hits. Unless noted, calls follow the shape of the dose curve; as a rule, active = well fitted curve in the direction sought with a large enough effect; inconclusive = small, poorly fitted or top-dose-only effect, or another doubt; inactive = no such curve, though single readings can be large; an effect the other way counts as inactive or inconclusive. Unless noted, % is scaled to controls: 0 for no effect and ±100 for the full control effect.
SMILES,HT1080NT lethal,HT1080 IDH1KD tx,TDP1 cell CPT,IL-1B inflam inh,12-LOX inh,TDP1 cell noCPT
COc1ccc(-c2nc3ccc(C(=O)NCc4ccccc4)cc3nc2-c2ccc(OC)cc2)cc1,/,/,?,/,-28%,15µM*
COc1cc2c(cc1OC)C(COc1ccc(C(C)C)cc1)N(C(=O)c1ccc(S(=O)(=O)N3CCCC3)cc1)CC2 (stereo not drawn),/,/,?,/,-9%,21µM*
Cc1ccc(-n2ncc(C(=O)NCCN3CCN(C)CC3)c2C2CCN(C(=O)OC(C)(C)C)CC2)cc1C,/,/,?,/,-15%,?
NC(=O)C1CCN(C(=O)Cn2ccc3cc(Br)ccc32)CC1,/,/,/,/,13%,/
Cc1ccc(-n2ncc(C(=O)NCCN3CCCC3)c2C2CCN(C(=O)OC(C)(C)C)CC2)cc1,/,/,23µM*,/,-12%,?
CCOC(=O)C1CCN(Cc2cc(=O)oc3ccc(C)cc23)CC1,/,/,/,/,6%,/
Cc1ccc(C)c(NC(=O)c2nc(-c3ccccc3)n(-c3ccccc3)n2)c1,13%,4%,?,?,0%,?
CCOC(=O)c1cnc(-n2nc(C)cc2C)nc1Nc1ccc(O)cc1,15%,9%,2.3µM*,0,?,2.9µM*
Cc1cc2cc(CNS(=O)(=O)c3ccc4ccccc4c3)ccc2n1C,-20%,3%,1%,13,3%[57.4 µM],-12%
CC(C)N(C(=O)[C@H]1C[C@H](CC(=O)NCC23CC4CC(CC(C4)C2)C3)C(=O)N2CCc3c([nH]c4ccc(Cl)cc34)[C@]12C)C(C)C,?,?,18µM*,-75*,-17%,13µM*
O=C1C=C(Nc2ccccc2C(F)(F)F)CCC1,/,/,/,/,-23%,/
CN(C)c1ccc(CN(CC2CCCO2)C(=O)c2cccs2)cc1 (stereo not drawn),-5%,0%,?,0,-23%,-23%
c1ccc2c(c1)Cc1cc(-n3cccc3)ccc1-2,/,/,/,/,5%,/
CC1(C)CC(=O)c2c(nc(SCC(=O)Nc3nsc(-c4ccccc4)n3)c(C#N)c2-c2ccccc2)C1,14%,12%,5.2µM*,?,3%,4.6µM*
CCOC(=O)N1CCC(NC(=O)c2ccc3c(c2)sc2nc(-c4ccccc4)cn23)CC1,-12%,-22%,15µM*,-15,67%,9.2µM*
COCCNC(=O)c1cn(C(C)c2ccccc2F)nn1 (stereo not drawn),-7%,8%,6%,-3,12%,2%
Cc1nc(CNC(=O)CC2C(=O)NCCN2Cc2ccccn2)n[nH]1 (stereo not drawn),/,/,/,/,110%,/
C=C1NN(CC2CC2)C(=O)N1c1ccc(OCc2ccccc2)cc1,/,/,?,/,/,13µM*
COC(=O)c1ccccc1NC(=O)c1nc(S(=O)(=O)Cc2ccccc2)ncc1Cl,0%,-10%,2.9µM*,-16,16%,1.3µM*
CCc1ccc(NC(=O)Nc2cccc(-c3nnc4n3CCCC4)c2)cc1,/,/,/,/,43%,/
O=C1CC(c2cccc(Cl)c2)CC2=C1C=Nc1ccccc1N2 (stereo not drawn),/,/,/,/,-11%,/
CC(=O)CC1(O)C(=O)N(Cc2ccccc2)c2ccccc21 (stereo not drawn),1%,0%,?,14,6%,?
O=C(COC(=O)c1cc(-c2cccc(Br)c2)nc2ccccc12)NCC1CCCO1 (stereo not drawn),3%,-2%,0.016µM*,13,-2%,-17%
Cc1ccc(NC(=O)CSc2nnc(Cc3csc(C)n3)o2)cc1,-7%,1%,0%,18,25%,?
CCCN1CCC(NCc2cn(C)nc2-c2ccc(Oc3ccccc3)cc2)CC1,?,?,5.2µM*,0,-10%,4.6µM*
SMILES,HT1080NT lethal,HT1080 IDH1KD tx,TDP1 cell CPT,IL-1B inflam inh,12-LOX inh,TDP1 cell noCPT
CC(=O)c1c(N2CCCCC2)nc(=S)n(-c2ccccc2)c1C,0%,-1%,12µM*,-9,-66%,5.8µM*
COc1ccc(CC(=O)NCCc2csc(-c3ccc(C(F)(F)F)cc3)n2)cc1,/,/,/,/,-20%,/
c1ccc(Nc2nc(N3CCCCC3)nc(N3CCNCC3)n2)cc1,?,?,29µM*,-65*,15%,18µM*
O=C1CCN(C(=O)Cc2c[nH]c3ccccc23)CCCC(C(=O)NCc2ccccc2)CCN1 (stereo not drawn),/,/,/,/,1%,/
CCOc1ccc(NC(=O)c2ccc(S(=O)(=O)N(C)C)cc2)cc1,4%,-3%,-23%,1,-18%,-21%
Cc1ccccc1S(=O)Cc1ccc(C(=O)NC2CCCCCC2)o1 (stereo not drawn),/,/,18µM*,/,?,?
CCOCC(=O)N1CCC2(CC1)NCCc1c2[nH]c2ccccc12,/,/,/,/,51%,/
O=C(NC12CC3CC(CC(C3)C1)C2)C12CC3CC(C1)CC(n1cnc(Cl)n1)(C3)C2,14%,13%,21µM*,31,-4%,16µM*
Nc1nc(N)c2nc(-c3cccc(O)c3)c(-c3cccc(O)c3)nc2n1,/,/,/,/,-15%[57.4 µM],/
CCCCNC(=O)[C@@](CC)(ONc1ccccc1C(F)(F)F)c1cccc2ccccc12,-1%,0%,15µM*,?,-13%,?
COc1ccc(OC)c(NC(=O)CSCc2cnn(-c3ccccc3)c2-n2cccc2)c1,-17%,-4%,?,-11,0%,16µM*
CCCc1nc2ccc(NC(C)=O)cc2c(=O)n1Cc1ccc(Cl)cc1,-10%,-6%,?,?,-23%,23µM*
CCN(CC)S(=O)(=O)c1ccc(C(=O)O)cc1,-2%,-4%,-12%,1,2%,23%
CCOC(=O)c1c(C)[nH]c(C)c1C(=O)CN1C(=O)NC(CC(C)C)C1=O (stereo not drawn),5%,4%,10µM*,9,/,?
CCOC(=S)SCc1cn2ccc(C)cc2n1,9%,10%,?,-57*,-19%,?
O=C(CCS(=O)(=O)Cc1ccccc1)Nc1cc(C(F)(F)F)ccc1Cl,/,/,/,/,3%,/
FC(F)(F)c1ccc2c(c1)nc1n2[C@@H](CNCc2ccccc2)COC1,/,/,/,/,57%[176 µM],/
